Source: the supplement of paper PMC11732987, “Enantioselective OTUD7B fragment discovery through chemoproteomics screening and high-throughput optimisation” (Communications Chemistry, 2025)

Columns and labels:
Test in all cases: log2 ratio of Biotin-Ahx-Ub-VS probe labelling (fragment/DMSO); higher = less target engagement (more negative = stronger competition), active = hit call of the paper (q ≤ 0.05, log2 ratio ≤ -1)
Details in all cases: compound concentration: 200 uM; treatment time: 3 h
USP34 = USP34 (UniProt Q70CQ2)
Outline: (§1)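 Each value is an average log2 ratio of fragment to vehicle, tested by unpaired t-test. The underlying Spectronaut label-free quantities were global-median-normalised, and only proteins with ≥2 unique peptides were included. Triplicate HEK293T lysate samples (495 µg) were exposed to fragment at 200 µM or vehicle for 3 h, then to Biotin-Ahx-Ub-VS at 0.5 µM final for 1 h, before NeutrAvidin enrichment of labelled DUBs, LysC and trypsin digestion, and diaPASEF LC-MS/MS.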

USP36 = biological target: T1, USP36 (UniProt Q9P275)
T1 sequence (whole entry): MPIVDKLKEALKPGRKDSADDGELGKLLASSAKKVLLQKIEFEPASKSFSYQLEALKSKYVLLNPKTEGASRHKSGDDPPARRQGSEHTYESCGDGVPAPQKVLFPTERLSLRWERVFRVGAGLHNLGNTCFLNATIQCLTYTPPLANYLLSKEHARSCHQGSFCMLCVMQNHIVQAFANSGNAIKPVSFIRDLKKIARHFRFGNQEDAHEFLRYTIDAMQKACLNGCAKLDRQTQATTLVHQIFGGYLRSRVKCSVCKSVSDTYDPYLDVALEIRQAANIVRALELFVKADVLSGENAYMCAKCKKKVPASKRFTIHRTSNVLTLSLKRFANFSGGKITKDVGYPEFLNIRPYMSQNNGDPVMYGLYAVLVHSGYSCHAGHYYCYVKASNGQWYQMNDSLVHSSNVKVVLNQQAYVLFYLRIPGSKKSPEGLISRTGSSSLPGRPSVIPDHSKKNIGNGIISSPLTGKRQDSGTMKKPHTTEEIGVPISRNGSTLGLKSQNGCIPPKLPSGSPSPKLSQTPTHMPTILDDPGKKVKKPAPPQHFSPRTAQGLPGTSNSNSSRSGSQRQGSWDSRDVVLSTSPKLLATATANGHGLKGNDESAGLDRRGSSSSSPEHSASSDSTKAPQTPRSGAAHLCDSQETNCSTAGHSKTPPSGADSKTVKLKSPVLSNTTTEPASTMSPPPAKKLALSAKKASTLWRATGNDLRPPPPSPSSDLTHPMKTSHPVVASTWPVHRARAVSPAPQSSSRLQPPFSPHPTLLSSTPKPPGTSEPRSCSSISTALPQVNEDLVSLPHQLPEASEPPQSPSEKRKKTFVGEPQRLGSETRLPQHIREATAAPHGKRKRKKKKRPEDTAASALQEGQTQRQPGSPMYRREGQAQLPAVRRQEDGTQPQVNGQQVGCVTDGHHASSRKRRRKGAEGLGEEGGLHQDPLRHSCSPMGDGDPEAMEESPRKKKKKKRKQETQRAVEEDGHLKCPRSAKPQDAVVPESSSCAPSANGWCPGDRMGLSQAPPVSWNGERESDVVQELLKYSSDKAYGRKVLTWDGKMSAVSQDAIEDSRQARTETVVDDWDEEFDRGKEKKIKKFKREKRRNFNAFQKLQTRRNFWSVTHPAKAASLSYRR
Outline: as §1

USP38 = biological target: T2, USP38 (UniProt Q8NB14)
T2 sequence (whole entry): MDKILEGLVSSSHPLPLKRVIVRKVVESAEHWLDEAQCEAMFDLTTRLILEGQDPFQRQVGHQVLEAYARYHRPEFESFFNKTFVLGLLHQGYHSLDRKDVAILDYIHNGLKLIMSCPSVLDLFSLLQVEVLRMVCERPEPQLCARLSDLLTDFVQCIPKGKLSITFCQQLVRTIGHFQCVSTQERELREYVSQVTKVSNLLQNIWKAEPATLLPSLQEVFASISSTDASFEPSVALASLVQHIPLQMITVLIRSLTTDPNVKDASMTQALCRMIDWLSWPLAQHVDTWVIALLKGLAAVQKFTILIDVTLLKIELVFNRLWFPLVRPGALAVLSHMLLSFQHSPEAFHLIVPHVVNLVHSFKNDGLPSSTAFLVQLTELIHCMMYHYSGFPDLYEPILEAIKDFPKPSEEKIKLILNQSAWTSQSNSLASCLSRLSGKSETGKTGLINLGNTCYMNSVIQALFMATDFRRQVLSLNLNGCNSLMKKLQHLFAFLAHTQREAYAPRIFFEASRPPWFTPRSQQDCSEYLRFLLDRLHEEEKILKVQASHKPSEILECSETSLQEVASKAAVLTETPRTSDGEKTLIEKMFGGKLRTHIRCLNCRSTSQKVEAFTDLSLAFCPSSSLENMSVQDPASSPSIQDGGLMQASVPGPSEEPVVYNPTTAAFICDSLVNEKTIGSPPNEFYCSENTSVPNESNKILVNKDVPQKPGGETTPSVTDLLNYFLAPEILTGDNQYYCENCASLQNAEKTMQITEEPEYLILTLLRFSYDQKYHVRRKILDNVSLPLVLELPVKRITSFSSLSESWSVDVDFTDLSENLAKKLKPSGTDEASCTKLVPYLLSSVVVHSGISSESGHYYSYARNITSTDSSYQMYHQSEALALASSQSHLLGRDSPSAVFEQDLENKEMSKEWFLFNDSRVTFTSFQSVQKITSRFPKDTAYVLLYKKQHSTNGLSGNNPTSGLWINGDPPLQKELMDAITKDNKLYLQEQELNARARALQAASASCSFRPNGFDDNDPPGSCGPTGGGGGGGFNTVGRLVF
Outline: as §1

USP39 = biological target: T3, USP39 (UniProt Q53GS9)
T3 sequence (whole entry): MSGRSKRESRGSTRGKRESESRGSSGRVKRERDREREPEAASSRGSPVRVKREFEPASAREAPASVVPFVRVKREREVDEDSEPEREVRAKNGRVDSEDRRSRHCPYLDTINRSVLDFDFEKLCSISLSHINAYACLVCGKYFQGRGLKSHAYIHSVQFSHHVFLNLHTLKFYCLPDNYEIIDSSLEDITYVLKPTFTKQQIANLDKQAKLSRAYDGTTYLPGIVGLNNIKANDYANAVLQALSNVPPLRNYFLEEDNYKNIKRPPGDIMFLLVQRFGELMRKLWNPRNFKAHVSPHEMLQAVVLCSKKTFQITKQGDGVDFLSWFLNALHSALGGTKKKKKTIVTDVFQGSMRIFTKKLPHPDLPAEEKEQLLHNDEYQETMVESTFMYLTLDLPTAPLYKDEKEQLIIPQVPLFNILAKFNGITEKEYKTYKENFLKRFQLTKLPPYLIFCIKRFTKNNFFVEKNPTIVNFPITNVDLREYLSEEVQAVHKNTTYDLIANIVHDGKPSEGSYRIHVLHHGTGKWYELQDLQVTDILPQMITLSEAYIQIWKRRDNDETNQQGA
Outline: as §1

USP4 = biological target: T4, USP4 (UniProt Q13107)
T4 sequence (whole entry): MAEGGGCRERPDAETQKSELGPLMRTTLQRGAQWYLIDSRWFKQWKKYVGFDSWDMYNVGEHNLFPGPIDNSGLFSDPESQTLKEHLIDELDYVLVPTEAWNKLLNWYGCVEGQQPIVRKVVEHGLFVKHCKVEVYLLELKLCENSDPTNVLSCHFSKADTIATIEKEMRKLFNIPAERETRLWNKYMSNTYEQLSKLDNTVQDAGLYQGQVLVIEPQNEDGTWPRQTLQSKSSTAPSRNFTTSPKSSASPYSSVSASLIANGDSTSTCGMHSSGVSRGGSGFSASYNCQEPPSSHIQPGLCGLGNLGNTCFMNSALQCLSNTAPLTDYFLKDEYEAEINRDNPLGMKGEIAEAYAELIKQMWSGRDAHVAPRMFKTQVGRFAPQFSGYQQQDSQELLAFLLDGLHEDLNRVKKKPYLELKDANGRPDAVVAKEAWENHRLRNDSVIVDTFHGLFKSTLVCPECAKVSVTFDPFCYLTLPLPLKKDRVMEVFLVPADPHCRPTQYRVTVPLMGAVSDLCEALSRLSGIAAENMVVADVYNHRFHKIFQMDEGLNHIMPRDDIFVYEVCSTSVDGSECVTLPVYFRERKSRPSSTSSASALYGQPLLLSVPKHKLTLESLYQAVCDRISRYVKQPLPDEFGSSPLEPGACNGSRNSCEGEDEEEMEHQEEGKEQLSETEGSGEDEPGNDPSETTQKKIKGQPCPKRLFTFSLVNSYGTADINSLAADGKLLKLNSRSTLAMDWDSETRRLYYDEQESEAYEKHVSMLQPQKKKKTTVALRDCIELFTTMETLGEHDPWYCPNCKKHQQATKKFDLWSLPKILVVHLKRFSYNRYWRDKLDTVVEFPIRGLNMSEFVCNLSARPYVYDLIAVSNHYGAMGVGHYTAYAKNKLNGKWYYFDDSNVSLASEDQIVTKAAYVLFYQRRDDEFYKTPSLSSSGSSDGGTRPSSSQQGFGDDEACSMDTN
Outline: as §1

Measured: log2 ratio of Biotin-Ahx-Ub-VS probe labelling

Sequence of USP34 (Q70CQ2 whole entry, the tested form may be a part): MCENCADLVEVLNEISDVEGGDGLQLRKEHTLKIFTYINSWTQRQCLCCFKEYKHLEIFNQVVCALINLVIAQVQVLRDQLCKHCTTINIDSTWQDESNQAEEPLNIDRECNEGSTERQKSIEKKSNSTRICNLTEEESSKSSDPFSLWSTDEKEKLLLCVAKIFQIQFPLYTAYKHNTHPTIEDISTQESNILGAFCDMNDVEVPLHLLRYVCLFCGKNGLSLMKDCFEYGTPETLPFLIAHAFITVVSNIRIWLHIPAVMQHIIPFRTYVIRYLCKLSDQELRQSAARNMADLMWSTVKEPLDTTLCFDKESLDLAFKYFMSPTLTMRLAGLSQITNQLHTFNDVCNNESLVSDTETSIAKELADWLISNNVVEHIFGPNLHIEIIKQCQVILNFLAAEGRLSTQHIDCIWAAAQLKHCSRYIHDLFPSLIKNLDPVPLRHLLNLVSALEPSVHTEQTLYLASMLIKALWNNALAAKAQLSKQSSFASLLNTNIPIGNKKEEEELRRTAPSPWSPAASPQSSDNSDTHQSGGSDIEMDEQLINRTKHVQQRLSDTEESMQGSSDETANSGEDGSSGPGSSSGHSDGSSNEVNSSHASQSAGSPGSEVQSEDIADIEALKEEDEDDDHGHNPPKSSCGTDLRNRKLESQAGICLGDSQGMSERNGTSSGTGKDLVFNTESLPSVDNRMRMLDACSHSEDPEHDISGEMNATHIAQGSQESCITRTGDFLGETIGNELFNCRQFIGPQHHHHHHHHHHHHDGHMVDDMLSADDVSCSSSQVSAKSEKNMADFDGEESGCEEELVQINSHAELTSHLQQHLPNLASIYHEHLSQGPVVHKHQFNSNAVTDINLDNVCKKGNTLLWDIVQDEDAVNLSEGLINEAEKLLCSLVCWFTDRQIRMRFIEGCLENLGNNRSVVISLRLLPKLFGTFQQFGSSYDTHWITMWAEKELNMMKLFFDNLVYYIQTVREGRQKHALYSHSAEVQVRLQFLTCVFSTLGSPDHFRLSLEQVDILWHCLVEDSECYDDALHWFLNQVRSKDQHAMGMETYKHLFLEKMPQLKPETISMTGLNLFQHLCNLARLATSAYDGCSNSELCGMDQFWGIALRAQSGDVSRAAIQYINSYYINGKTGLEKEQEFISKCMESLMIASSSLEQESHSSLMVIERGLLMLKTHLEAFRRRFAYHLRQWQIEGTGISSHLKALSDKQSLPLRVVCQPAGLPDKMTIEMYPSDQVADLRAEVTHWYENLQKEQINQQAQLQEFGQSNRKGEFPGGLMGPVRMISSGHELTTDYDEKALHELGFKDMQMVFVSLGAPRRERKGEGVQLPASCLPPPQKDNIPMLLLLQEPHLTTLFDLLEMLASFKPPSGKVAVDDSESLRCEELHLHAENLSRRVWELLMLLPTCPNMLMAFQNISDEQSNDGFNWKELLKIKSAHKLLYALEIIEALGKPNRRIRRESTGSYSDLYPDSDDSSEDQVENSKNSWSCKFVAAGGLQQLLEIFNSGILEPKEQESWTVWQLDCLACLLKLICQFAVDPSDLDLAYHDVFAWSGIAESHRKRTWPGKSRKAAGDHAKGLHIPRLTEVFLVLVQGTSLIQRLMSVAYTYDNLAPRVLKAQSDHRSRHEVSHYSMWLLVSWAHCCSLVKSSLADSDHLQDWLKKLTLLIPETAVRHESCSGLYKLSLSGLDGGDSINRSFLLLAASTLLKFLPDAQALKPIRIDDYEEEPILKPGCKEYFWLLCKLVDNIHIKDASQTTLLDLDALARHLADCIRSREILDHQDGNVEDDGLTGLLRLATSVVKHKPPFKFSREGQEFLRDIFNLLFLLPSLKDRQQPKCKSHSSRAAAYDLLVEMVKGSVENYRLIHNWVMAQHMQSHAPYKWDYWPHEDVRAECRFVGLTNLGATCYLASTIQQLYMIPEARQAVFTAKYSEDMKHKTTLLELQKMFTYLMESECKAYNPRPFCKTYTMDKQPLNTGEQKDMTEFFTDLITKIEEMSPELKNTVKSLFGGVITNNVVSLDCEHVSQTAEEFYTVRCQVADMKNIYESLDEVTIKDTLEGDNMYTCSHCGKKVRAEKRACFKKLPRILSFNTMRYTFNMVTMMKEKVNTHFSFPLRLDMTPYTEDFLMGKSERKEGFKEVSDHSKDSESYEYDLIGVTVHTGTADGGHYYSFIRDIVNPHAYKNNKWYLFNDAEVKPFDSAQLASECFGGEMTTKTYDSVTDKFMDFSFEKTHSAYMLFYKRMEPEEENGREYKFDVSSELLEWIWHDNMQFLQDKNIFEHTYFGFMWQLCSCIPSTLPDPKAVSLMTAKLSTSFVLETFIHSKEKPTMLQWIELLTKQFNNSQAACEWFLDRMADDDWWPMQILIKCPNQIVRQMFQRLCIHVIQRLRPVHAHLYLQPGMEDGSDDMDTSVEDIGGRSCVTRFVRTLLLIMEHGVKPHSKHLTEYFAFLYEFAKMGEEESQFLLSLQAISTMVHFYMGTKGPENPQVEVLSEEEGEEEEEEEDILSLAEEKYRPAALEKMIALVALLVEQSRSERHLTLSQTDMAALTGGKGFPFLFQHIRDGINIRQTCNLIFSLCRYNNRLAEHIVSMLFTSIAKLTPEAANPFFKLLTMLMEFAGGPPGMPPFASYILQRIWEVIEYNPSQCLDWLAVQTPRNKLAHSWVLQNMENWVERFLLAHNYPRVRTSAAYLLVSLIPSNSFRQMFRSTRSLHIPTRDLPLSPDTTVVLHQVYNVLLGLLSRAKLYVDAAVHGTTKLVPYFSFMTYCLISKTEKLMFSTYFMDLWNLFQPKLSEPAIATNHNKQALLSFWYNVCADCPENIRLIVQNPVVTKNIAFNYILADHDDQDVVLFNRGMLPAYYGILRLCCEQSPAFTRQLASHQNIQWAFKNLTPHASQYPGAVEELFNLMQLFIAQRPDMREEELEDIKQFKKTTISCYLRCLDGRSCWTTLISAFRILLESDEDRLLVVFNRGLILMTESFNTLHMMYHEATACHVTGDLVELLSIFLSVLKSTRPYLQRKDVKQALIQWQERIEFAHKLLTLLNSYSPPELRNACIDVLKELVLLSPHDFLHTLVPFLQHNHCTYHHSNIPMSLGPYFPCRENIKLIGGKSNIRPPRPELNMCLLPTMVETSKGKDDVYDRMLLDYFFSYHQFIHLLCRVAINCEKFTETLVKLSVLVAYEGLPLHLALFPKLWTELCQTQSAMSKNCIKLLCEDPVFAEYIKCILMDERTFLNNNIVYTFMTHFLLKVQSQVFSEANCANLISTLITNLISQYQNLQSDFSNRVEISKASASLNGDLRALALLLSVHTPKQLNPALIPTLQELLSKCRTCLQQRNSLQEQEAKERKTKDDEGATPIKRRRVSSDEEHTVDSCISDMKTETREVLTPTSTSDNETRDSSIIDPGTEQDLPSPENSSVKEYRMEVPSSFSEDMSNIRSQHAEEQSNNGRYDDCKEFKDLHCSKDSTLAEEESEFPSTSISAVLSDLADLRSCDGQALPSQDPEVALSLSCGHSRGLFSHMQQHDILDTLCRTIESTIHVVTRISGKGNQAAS

Cc1ccc(CN(CCO)C(=O)CCl)cc1
inactive: USP34 0.0432 | USP36 -0.00999 | USP38 -0.303 | USP39 -0.0925 | USP4 -0.21
